From PubChem BioAssay (NCATS)
Results filed as inconclusive are left out. The source made the active and inactive calls. Unless noted, the call rests on the fitted dose curve; in most records, active means well fitted curve in the direction sought with a large enough effect; inconclusive means small, poorly fitted or top-dose-only effect, or another doubt; inactive means no such curve, though single readings can be large; an effect the other way counts as inactive or inconclusive.

Experiments:
[1] = qHTS for Inhibitors of Plasmodium falciparum (CP250) proliferation (AID 504320); further: potency means the concentration at half of the fitted maximal effect
How it was run: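 Erythrocytes infected with P. falciparum line (0.3% parasitemia, 2.5% hematocrit final) incubated with compounds 72 h at 37 °C, 5% CO2; SYBR Green lysis buffer added, fluorescence read next day. Normalized to 0.29 uM artemisinin and DMSO.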

[2] = target: Atrial natriuretic peptide receptor 1 (Homo sapiens) (UniProt P16066); assay: Natriuretic polypeptide receptor (hNpr1) antagonism - Pilot CMLD screen (AID 1347052; calls by dose curve;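 further: HEK293 cells with hNpr1 stimulated by hNppA peptide at 0.1 nM; cGMP level read as GloSensor luciferase luminescence after agonist stimulation; series mostly up to about 9.2 µM; on the % scale 0 is the no-effect control and ±100 the full control effect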)
Chain of Atrial natriuretic peptide receptor 1 (Homo sapiens) (P16066 whole entry, looked up): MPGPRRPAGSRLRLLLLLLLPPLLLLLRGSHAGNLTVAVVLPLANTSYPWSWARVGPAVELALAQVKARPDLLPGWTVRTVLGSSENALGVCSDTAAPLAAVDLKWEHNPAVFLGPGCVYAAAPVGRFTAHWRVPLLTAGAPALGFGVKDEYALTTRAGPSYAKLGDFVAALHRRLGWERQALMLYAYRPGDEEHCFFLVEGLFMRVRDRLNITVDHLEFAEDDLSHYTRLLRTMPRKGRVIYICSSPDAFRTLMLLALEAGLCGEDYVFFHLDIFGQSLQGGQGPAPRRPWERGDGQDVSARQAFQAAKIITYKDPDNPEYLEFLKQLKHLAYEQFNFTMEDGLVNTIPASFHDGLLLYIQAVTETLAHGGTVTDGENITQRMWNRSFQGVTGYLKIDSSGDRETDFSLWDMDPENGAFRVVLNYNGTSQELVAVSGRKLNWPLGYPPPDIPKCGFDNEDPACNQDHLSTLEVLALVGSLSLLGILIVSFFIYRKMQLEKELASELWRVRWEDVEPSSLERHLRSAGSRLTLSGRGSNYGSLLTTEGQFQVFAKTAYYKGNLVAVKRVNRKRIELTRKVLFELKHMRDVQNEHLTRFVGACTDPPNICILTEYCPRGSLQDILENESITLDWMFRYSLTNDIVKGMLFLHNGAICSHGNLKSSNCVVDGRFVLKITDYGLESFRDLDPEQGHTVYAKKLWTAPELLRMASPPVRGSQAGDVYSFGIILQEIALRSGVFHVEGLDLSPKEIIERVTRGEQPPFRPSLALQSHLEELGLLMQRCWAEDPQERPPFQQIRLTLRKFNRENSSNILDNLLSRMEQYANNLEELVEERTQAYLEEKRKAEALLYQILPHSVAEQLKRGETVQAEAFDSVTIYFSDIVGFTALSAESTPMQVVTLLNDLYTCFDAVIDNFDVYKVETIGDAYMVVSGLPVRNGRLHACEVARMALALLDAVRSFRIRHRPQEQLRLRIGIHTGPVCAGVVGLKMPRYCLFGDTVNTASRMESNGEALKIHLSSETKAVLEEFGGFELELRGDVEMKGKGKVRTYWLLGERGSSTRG

Furin (Homo sapiens) = Furin (Homo sapiens) (UniProt P09958); assay: Furin counterscreen qHTS for Zika virus inhibitors (AID 1347149); further: potency means the concentration at half of the fitted maximal effect; nearly all actives have a fitted effect of over 70% in size
How it was run: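 Fluorogenic cleavage of BOC-RVRR-AMC (2 microM final, Km ~15 µM) was monitored (ex 340, em 450 nm) at 37C after 15 min RT preincubation of 5 nM furin with compounds in HEPES pH 7.0 buffer with CaCl2 and Triton X-100. Percent inhibition was fitted to a 4-parameter Hill curve.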

[3] = Confirmation and Secondary Assay for Modulators of Hemoglobin Beta Chain Splicing at IVS2 654 locus (AID 910);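 further: HeLa cells stably carrying EGFP split by mutant beta-globin IVS2-654 intron; % of control where 0% means no effect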
How it was run: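 HeLa cells stably expressing EGFP interrupted by β-globin IVS2-654 intron, seeded overnight in Opti-MEM/2% FCS, then treated 2 days at 37 °C. Restored splicing read as total peak GFP intensity per well by laser scanning cytometry (488 nm excitation, 500–520 nm emission); 500 nM antisense PNA as control.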

[4] = target: ATP-dependent DNA helicase Q1 (Homo sapiens) (UniProt P46063); assay: qHTS Validation Assay for Inhibitors of RecQ-Like Dna Helicase 1 (RECQ1) (AID 2353);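 further: plate controls were DMSO vehicle for no effect and enzyme-free control for full effect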
How it was run: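 50 nM RECQ1T1 preincubated 15 min with compound in Tris pH 8.0 buffer with MgCl2, DTT, Tween-20 and 2.5 ug/ml poly(dI-dC); started with 200 nM TAMRA/BHQ-2 forked duplex and 2 mM ATP. Unwinding read as fluorescence (525/598 nm), two reads 2 h apart.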

[5] = target: M-phase phosphoprotein 8 (Homo sapiens) (UniProt Q99549); assay: qHTS Validation Assay for Inhibitors for MPP8 Chromodomain Interactions with Methylated Histone Tails (AID 488949);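 further: 50 nM MPP8 with 50 nM peptide preformed then compounds added for 30 min; AlphaScreen signal from MPP8 chromodomain bound to biotinylated H3K9me3 peptide; top concentration of the series differs between compounds; on the % scale 0 is the no-effect control and ±100 the full control effect; nearly all actives have a fitted effect of over 55% in size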
Chain of M-phase phosphoprotein 8 (Homo sapiens) (Q99549 whole entry, looked up): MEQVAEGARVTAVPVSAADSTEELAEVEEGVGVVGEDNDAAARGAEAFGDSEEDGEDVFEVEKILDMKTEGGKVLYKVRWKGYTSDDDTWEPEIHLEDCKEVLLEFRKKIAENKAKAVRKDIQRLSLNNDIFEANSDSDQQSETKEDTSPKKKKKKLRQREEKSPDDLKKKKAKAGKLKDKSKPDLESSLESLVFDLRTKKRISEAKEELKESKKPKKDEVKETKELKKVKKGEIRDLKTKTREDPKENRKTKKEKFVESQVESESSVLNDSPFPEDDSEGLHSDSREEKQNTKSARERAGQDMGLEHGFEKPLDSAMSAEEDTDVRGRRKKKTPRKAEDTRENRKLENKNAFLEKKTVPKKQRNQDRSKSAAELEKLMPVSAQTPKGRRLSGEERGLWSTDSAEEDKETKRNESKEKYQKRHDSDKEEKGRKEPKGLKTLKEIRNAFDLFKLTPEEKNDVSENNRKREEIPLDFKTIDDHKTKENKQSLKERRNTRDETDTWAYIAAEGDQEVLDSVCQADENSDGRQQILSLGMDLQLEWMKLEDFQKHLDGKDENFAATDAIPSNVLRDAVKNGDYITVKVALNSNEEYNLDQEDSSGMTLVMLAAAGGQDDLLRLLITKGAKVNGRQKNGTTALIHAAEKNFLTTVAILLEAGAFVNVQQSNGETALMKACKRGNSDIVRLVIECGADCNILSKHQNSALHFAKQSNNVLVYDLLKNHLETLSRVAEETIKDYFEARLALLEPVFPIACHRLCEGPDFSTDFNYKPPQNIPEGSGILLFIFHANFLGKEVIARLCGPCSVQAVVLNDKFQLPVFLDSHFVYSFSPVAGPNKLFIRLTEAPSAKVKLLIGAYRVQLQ
How it was run: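 50 nM MPP8 + 50 nM b-H3K9me3 peptide, PBS pH 7.4/0.01% Tween-20, 30 min RT; + cpd 30 min RT; + AlphaScreen donor/Ni-chelate acceptor beads 10 ug/mL final, 30 min dark; luminescence read.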

[6] = target: T1, Hexokinase-4 (Homo sapiens) + Glucokinase regulatory protein (Homo sapiens) (UniProt P35557+Q14397); assay: qHTS assay for inhibitors of recombinant human GCK-GKRP interaction: Diaphorase-coupled assay (AID 743205)
T1 sequence (P35557 whole entry, looked up): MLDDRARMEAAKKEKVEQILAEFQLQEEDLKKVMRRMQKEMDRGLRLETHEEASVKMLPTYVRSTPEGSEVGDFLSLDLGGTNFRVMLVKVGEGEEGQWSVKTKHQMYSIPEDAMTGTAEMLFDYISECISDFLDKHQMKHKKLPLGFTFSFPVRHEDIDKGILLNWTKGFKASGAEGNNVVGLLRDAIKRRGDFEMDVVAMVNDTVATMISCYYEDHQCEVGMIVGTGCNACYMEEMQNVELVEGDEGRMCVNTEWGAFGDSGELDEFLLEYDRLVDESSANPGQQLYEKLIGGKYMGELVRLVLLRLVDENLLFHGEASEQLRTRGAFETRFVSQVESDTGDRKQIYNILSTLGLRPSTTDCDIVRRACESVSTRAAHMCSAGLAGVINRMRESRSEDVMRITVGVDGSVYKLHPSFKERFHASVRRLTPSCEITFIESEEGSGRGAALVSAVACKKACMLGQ
T1 sequence (Q14397 whole entry, looked up): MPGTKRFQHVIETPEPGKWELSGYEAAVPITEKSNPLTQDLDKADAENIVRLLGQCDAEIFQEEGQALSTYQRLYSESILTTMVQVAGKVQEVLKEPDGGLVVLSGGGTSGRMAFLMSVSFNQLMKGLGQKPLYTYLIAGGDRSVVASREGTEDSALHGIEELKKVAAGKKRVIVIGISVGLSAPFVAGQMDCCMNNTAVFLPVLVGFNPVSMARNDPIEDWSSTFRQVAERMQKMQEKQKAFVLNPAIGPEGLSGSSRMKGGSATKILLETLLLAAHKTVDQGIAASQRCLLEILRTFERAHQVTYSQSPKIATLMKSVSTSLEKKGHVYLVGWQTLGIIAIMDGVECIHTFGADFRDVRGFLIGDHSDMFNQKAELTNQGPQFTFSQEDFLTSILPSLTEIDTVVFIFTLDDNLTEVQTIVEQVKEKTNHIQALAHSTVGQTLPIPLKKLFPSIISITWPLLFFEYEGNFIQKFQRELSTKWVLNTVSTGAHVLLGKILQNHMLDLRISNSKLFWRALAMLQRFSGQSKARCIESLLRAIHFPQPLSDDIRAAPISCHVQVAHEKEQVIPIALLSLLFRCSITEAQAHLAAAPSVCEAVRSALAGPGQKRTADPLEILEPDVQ
How it was run: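 25 mM Hepes pH 7.6, 5 mM glucose, 0.4 mM ATP, 4 U/ml G6PDH; 10 nM each GST-GCK/FLAG-GKRP. Kinetic fluorescence read, 1/min × 30 min. Normalized: DMSO ± enzyme = max/min.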

[7] = target: T1, Hexokinase-4 (Homo sapiens) + Glucokinase regulatory protein (Homo sapiens); assay: qHTS assay for inhibitors of recombinant human GCK-GKRP interaction: ADP-Glo assay (AID 743206);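 further: plate controls were DMSO plus enzyme for no effect and no enzyme for full effect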
How it was run: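 GST-GCK and FLAG-GKRP (15 nM each in the dispensed mix, with 2 uM S6P) react with 0.4 mM ATP and 5 mM glucose (final) in Hepes pH 7.6 for 60 min at room temperature. ADP is measured by ADP-Glo luminescence.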

[8] = target: T1, Hexokinase-4 (Homo sapiens) + Glucokinase regulatory protein (Homo sapiens); assay: qHTS assay for inhibitors of recombinant human GCK-GKRP interaction: HTRF assay (AID 743207);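 further: 0% = DMSO with GCK present and -100% = DMSO wells lacking GCK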
How it was run: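 5 nM GST-GCK + 5 nM FLAG-GKRP + 2 uM S6P, pH 7.1 buffer (25 mM Hepes, 2 mM MgCl2, 25 mM KCl, 1 mM DTT, Tween/BSA); pin-transferred cpd; anti-FLAG XL665/anti-GST K; 60 min RT; HTRF.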

[9] = target: Parathyroid hormone/parathyroid hormone-related peptide receptor (Homo sapiens) (UniProt Q03431); assay: qHTS for PTHR1 Agonists: Optimization Screen against the NCGC LOPAC library (AID 1347079);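 further: GloSensor cAMP luminescence in HEK-293 GP2 cells expressing human PTHR1 with IBMX; 0% is about no effect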
How it was run: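 Compounds were tested across a qHTS titration. PTHR1-expressing GP2 cells report cAMP rises via GloSensor luminescence after 1 hr compound exposure at 37C with IBMX present.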

[10] = target: N-terminal Xaa-Pro-Lys N-methyltransferase 1 (Homo sapiens) (UniProt Q9BV86); assay: qHTS Assay for Inhibitors of N-terminal methyltransferase 1 (NTMT1): LOPAC validation of the NTMT1 SAHH-coupled ThioGlo3 Assay (AID 1347143);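 further: SAH from peptide methylation measured as thiol fluorescence via SAHH coupling and ThioGlo3; on the % scale 0 is the no-effect control and ±100 the full control effect; nearly all actives have a fitted effect of over 70% in size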
How it was run: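 Recombinant human NTMT1 (125nM) was pre-incubated 1 min at room temperature with compounds over a concentration range, then a mix of 100uM SAM, 10uM SAHH and 15uM ThioGlo3 (concentrations in added reagent) was added. ThioGlo3 fluorescence (ex 340/em 450nm) after 30 min was normalized to the initial reading.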

[11] = test system: Zika virus NS2B-NS3 protease (unlinked); assay: Optimization of GU AMC qHTS for Zika virus inhibitors: Unlinked NS2B-NS3 protease assay (AID 1347151);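 further: series mostly up to about 52 µM; 0% = no-inhibitor control and -100% = no-enzyme control; nearly all actives have a fitted effect of over 80% in size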
How it was run: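 Unlinked protease (25 nM final); buffer 10 mM Tris-HCl pH 8.0 + 0.01% Tween 20; AMC substrate; 15 min RT, dark; Δfluorescence normalized to no-inhibitor/no-enzyme controls; 4-parameter Hill fit.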

[12] = test system: Zika virus NS2B-NS3 protease; assay: Primary screen GU AMC qHTS for Zika virus inhibitors (AID 1347154);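 further: 0% = no-inhibitor control and -100% = no-enzyme control; nearly all actives have a fitted effect of over 70% in size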
How it was run: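 Unlinked Zika NS2B hydrophilic domain–NS3 protease complex at 25 nM in 10 mM Tris-HCl pH 8.0, 0.01% Tween 20, with an AMC peptide substrate. Fluorescence change (340/450 nm) over 15 min at room temperature, normalized to controls, fitted to 4-parameter Hill.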

[13] = test system: Zika virus NS2B-NS3 protease (linked construct); assay: Primary screen NINDS Rhodamine qHTS for Zika virus inhibitors (AID 1347160); further: on the % scale 0 is the no-effect control and ±100 the full control effect; nearly all actives have a fitted effect of over 55% in size
How it was run: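 Purified NS2B-NS3 protease with the NS2B hydrophilic domain joined by a flexible linker (25 nM) in 10 mM Tris-HCl pH 8.0, 0.01% Tween 20, preincubated 15 min at RT with compound; Rhodamine110 peptide substrate 1.5 µM; fluorescence change over 15 min; 4-parameter Hill fit.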

[14] = target: Lysine-specific demethylase 5B (Homo sapiens) (UniProt Q9UGL1); assay: Optimization screen for KDM5B Histone Demethylases FDH coupled qHTS against the LOPAC library (AID 1347166); further: 0% is about no effect
How it was run: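 KDM5BDeltaAP (200nM final) preincubated 10 min with compound, then 12.5uM H3K4Me3, 25uM a-ketoglutarate, ascorbate, Fe(II), NAD+ and FDH added; 50mM HEPES pH 7.5, 0.01% Tween-20. NADH fluorescence (340/450 nm) change over 30 min, room temperature.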

[15] = qHTS for inhibitors of adenylyl cyclases using a fission yeast platform: a pilot screen against the NCATS LOPAC library (AID 1347410);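 further: plate controls were DMSO vehicle for no effect and DPI positive control for full effect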
How it was run: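 Fission yeast qHTS: CHP2027 cells (AC9-GNAS-PDE4D2, fbp1-GFP), 5x10^6 cells/mL working density, EMM + His/Lys/Ura; LOPAC at up to 57 µM final; 18 h dark, 30C; GFP by laser cytometry. DPI positive control, DMSO vehicle.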

[16] = target: Single-stranded DNA cytosine deaminase (Homo sapiens) (UniProt Q9GZX7); assay: Validation qHTS assay for inhibitors of Activation Induced Cytidine Deaminase (AID): AID signal (AID 1347429); further: on the % scale 0 is the no-effect control and ±100 the full control effect
Chain of Single-stranded DNA cytosine deaminase (Homo sapiens) (Q9GZX7 whole entry, looked up): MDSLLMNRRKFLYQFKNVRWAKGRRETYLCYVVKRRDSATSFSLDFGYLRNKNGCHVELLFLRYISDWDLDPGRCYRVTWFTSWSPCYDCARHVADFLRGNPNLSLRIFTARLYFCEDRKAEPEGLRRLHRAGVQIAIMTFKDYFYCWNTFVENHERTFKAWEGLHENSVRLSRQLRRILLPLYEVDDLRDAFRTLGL
How it was run: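 AID and UDG were combined and compounds added at final up to 114 uM, then DJC20/DJC23 FRET substrate was added for 4 hr at room temperature. NaOH was then added for 30 min before fluorescence was read at 540/590 nm.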

[17] = Primary qHTS for inhibitors of La Crosse Virus (LACV) - induced cell death in SH-SY5Y cells (AID 1508616);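 further: top concentration of the series differs between compounds; 0% = infected DMSO wells and 100% = uninfected DMSO wells; higher means more rescue of cells from virus-induced death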
How it was run: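 Luminescent ATP readout (ATPLite 1step, 5 min room temperature) measured rescue from LACV-induced death after 6 days of infection at 0.01 MOI; normalized to infected DMSO wells and uninfected DMSO wells.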

Papain (Carica papaya) = Papain (Carica papaya) (UniProt P00784); assay: Primary qHTS assay for inhibitors of the protease papain (AID 1645873);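 further: papain turnover of Z-FR-AMC read as the AMC fluorescence gain over 10 min; series mostly up to about 50 µM; on the % scale 0 is the no-effect control and ±100 the full control effect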
Chain of Papain (Carica papaya) (P00784 whole entry, looked up): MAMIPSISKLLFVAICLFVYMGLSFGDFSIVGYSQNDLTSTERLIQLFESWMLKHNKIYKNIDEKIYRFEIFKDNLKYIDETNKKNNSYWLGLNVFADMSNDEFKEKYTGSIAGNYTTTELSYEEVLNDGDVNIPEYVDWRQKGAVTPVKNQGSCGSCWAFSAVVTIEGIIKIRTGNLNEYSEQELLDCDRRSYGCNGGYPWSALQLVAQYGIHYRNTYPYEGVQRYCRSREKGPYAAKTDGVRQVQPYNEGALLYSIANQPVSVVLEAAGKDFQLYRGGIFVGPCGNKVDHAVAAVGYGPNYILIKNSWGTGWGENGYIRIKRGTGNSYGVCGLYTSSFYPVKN

[18] = target: Rap guanine nucleotide exchange factor 4 (Homo sapiens) (UniProt Q8WZA2); assay: Confirmatory qHTS for antagonist of cAMP-regulated guanine nucleotide exchange factor 4 (EPAC2) (AID 1645885); further: potency means the concentration at half of the fitted maximal effect; nearly all actives have a fitted effect of over 25% in size
Chain of Rap guanine nucleotide exchange factor 4 (Homo sapiens) (Q8WZA2 whole entry, looked up): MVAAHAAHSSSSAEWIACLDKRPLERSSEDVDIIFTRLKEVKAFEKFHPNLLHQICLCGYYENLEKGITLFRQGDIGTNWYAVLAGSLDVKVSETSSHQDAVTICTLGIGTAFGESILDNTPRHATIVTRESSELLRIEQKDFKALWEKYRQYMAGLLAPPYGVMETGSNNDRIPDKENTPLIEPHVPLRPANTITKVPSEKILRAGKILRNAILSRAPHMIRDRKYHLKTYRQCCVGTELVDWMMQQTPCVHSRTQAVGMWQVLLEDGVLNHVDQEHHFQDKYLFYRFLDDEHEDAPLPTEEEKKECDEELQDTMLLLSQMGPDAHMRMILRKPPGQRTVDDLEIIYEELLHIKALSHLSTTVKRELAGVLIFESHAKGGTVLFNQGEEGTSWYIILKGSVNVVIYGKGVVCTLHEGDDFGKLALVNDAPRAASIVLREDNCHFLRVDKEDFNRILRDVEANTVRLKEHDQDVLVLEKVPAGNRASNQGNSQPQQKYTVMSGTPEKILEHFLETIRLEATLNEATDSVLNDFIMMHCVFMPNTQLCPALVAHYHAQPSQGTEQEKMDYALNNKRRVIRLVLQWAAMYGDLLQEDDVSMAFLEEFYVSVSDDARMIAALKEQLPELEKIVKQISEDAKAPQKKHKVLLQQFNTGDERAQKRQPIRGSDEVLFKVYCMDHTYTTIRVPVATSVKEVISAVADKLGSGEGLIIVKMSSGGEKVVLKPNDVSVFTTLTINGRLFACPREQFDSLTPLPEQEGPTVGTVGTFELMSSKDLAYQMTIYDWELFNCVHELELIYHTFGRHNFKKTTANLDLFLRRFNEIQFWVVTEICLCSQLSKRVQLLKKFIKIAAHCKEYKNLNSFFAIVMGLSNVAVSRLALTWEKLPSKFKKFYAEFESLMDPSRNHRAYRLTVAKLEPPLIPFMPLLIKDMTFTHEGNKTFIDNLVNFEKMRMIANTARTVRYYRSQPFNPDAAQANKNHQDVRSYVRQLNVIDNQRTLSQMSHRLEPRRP

[19] = target: Glutathione peroxidase 1 (Homo sapiens) (UniProt P07203); assay: Primary qHTS Assay for Inhibitors of Recombinant Selenoprotein Glutathione Peroxidase 1 (GPX1) (AID 1845191); further: nearly all actives have a fitted effect of over 65% in size
Chain of Glutathione peroxidase 1 (Homo sapiens) (P07203 whole entry, looked up): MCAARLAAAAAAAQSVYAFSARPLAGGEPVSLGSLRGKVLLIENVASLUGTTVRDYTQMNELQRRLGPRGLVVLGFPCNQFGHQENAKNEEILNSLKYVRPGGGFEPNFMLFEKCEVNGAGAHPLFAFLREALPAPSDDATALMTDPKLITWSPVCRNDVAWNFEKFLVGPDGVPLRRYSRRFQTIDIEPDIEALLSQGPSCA
How it was run: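 GR-coupled assay: compounds preincubated 30 min at room temperature with GPX1, then reaction started with CHP; final 10 nM GPX1, 1 mM GSH, 0.5 mM CHP, 0.5 mM NADPH, 100 nM GR, 0.01% BSA, pH 7.5 Tris buffer. NADPH fluorescence (340/450 nm) read at 0 and 15 min.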

[20] = target: Phospholipid hydroperoxide glutathione peroxidase GPX4 (Homo sapiens) (UniProt P36969); assay: Primary qHTS Assay for Inhibitors of Recombinant Selenoprotein Glutathione Peroxidase 4 (GPX4) (AID 1845192); details: outcome: dose series up to 50 µM unless noted; further: series mostly up to about 50 µM; on the % scale 0 is the no-effect control and ±100 the full control effect; nearly all actives have a fitted effect of over 65% in size
Chain of Phospholipid hydroperoxide glutathione peroxidase GPX4 (Homo sapiens) (P36969 whole entry, looked up): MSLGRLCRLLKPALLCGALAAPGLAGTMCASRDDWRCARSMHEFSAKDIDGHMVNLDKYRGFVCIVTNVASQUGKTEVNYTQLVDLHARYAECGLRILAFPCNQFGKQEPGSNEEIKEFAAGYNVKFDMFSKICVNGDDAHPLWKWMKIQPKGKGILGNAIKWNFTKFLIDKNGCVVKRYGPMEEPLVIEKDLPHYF
How it was run: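 GR-coupled assay: recombinant GPX4 preincubated 30 min with compound at room temperature; final 200 nM GPX4, 1 mM GSH, 0.5 mM cumene hydroperoxide, 0.5 mM NADPH, 100 nM GR, 0.01% BSA, pH 7.5 Tris. NADPH fluorescence (340/450 nm) read at 0 and 15 min.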

[21] = target: Luciferin 4-monooxygenase (Photinus pyralis) (UniProt P08659); assay: Primary firefly luciferase (FLuc) qHTS assay for identification of artifact compounds. (AID 1845220); further: nearly all actives have a fitted effect of over 60% in size
How it was run: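 Titrated compounds were incubated 15 min at RT, protected from light, with luciferin and ATP at 10 uM; reaction started with 10 nM FLuc, luminescence imaged at 5 min, and concentration-response fitted by Hill equation.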

[22] = Primary fluorescence-based thiol-reactive (MSTI) qHTS assay for identification of artifact compounds. (AID 1845221);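 further: series mostly up to about 54 µM; thiol-reactive compounds lower the probe fluorescence signal; nearly all actives have a fitted effect of over 65% in size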
How it was run: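 A multi-concentration qHTS design tested compounds against 4 uM MSTI, pH 7.4 phosphate-buffered saline. Plates were protected from light for 1 h at room temperature before imaging fluorescence.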

[23] = Primary redox qHTS assay for identification of artifact compounds. (AID 1845223);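 further: 0% = DMSO and 100% = reference compound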
How it was run: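 Amplex Red (25 uM) and HRP (250 mU/mL) in HBSS, with compounds for 15 min, then 250 uM DTT for 30 min, room temperature, dark. Fluorescence 525/598 nm read; normalized to DMSO and 10 uM DA3003; Hill fit.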

[24] = qHTS drug screen for cell cycle checkpoint inhibitors in PARPi-resistant BRCA-mutant ovarian cancer cell lines. (AID 1963452; calls by dose curve); details: PEO1/OlaR viability, CellTiter-Glo luminescence, 96 h, stronger effect = lower value
How it was run: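 PEO1, PEO4 and PEO1/OlaR ovarian cancer cells, 600 per well, exposed 96 h at 37C to a dilution series. Viability read by CellTiter-Glo luminescence, normalized to DMSO and empty wells; activity summarized as Z-AUC.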

C[C@@H]1C=CCC(=O)N[C@@H](c2ccc3ccccc3c2)[C@H](C)C=CCC(=O)N[C@@H]1c1ccc2ccccc2c1
inactive: Potency [1] | Potency [2]

COc1ccc2c(c1)C[C@@H](C)O[C@]21C(=O)Nc2ccccc21
inactive: Potency [1] | Potency [2]

O=C1N(CC2CC2)c2cccc(Br)c2[C@@]12O[C@H](COc1ccccc1)CC1=CCCC12 (some centres not stated)
inactive: Potency [1] | Potency [2]

COC(=O)[C@@H]1CC23C(=NC(c4ccc([N+](=O)[O-])cc4)=C(C(F)(F)F)[C@@H]2N(C)c2ccccc23)N1C(C)=O (some centres not stated)
inactive: Potency [1] | Potency [2]

CCOC(=O)CN1C(=O)[C@]2(O[C@H](COc3ccccc3)CC3=CCCC32)c2c(Br)cccc21 (some centres not stated)
inactive: Potency [1] | Potency [2]

CC=CC1=Cc2ccccc2C(C(C(=O)OC)C(=O)OC)N1C(=O)OC (configuration not stated)
inactive: Potency [1] | Potency [2]

O=C(OCc1cc(=O)n2c3c(sc2n1)CCCC3)c1cccc(NC(=O)c2ccccc2F)c1
active: Potency (Furin (Homo sapiens)) 59.1 µM

COC(=O)C1=C(C)N(Cc2ccccc2)C(=NCCc2ccccn2)NC1c1cccc(F)c1 (configuration not stated)
inactive: Potency [1] | Potency [2]

C/C=C/CC(C)C(O)C1C(=O)NC(CC)C(=O)N(C)CC(=O)N(C)C(CC(C)C)C(=O)NC(C(C)C)C(=O)N(C)C(CC(C)C)C(=O)NC(C)C(=O)NC(C)C(=O)N(C)C(CC(C)C)C(=O)N(C)C(CC(C)C)C(=O)N(C)C(C(C)C)C(=O)N1C (configuration not stated)
active: Potency [18] 7.84 µM
0.0499: Z-AUC ([24]; measured here: PEO4 Z-AUC)
inactive: outcome [3] | Potency [4] | Potency [5] | outcome [6] | outcome [7] | outcome [8] | outcome [9] | Potency [10] | Potency [11] | Potency [12] | Potency [13] | outcome [14] | outcome [15] | Potency [16] | outcome [17] | Potency (Papain (Carica papaya)) | Potency [19] | Potency [20] | Potency [21] | Potency [22] | Potency [23] | Z-AUC [24] -0.474
0.643: Z-AUC ([24]; measured here: PEO1 parental Z-AUC)

COC(=O)[C@@H]1CC[C@H](C)[C@@H](c2ccc(C)cc2)N1C(=O)c1ccc(C=NO[C@H](C)CN2CCCc3nc(C)c(C)cc32)cc1
active: Potency [1] 1.51 µM
inactive: Potency [2]
